# Screening results as filed in PubChem BioAssay.
# hcGAS lum = human cGAS inhibition; Q8N884; recombinant h-cGAS, ATP depletion, Kinase-Glo luminescence; inhibition, % at 12.5 µM; hit rate 0.081% among 290,000;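 note: 0% = vehicle reaction and 100% = reaction without DNA for no activity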
# mcGAS inh = mouse cGAS inhibition by luminescence | inhibition, % at 12.5 µM | hit rate 0.15% among 160,000 | AID 1259399 | Q8C6L5 | recombinant cGAS, Kinase-Glo ATP depletion luminescence;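 note: 0% = negative control wells and 100% = reference inhibitor with no enzyme activity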
# Target sequence (Q8C6L5 whole entry, looked up): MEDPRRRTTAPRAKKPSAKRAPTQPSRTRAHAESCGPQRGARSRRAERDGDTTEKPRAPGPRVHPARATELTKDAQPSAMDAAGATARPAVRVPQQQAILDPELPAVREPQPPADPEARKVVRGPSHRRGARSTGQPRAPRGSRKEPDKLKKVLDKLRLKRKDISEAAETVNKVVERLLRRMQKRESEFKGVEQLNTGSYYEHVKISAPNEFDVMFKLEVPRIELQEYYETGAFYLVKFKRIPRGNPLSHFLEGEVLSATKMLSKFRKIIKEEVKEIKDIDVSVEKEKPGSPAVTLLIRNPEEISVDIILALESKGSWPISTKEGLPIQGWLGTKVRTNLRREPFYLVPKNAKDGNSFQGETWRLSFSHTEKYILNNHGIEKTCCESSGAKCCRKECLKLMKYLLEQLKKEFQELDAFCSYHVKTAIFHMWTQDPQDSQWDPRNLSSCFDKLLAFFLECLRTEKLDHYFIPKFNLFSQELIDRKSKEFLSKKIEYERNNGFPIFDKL
# NPYLR7 ag = activates Aedes aegypti NPYLR7 receptor; activation, % at 10 µM; HEK293T NPYLR7/Galpha15, GCaMP6s calcium fluorescence; hit rate 0.15% among 270,000; in the data active = activation above about 40%;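 note: 0% = vehicle and 100% = reference agonist at the receptor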
# An asterisk follows results filed as active; . = no result shown. Most compounds without a hit are left out; they make up all but 0.28% or so of the library. Cut-off read from the data, not from the text of the source, unless noted: active = inhibition above about 40%; inactive = the rest.
SMILES,hcGAS lum,mcGAS inh,NPYLR7 ag
O=C(NCc1ccco1)C(C1CCCC1)N1CCN(C(=O)c2cccc(Br)c2)CC1 (stereo unspecified),3.0,.,-4.1
COC(=O)C1CCN(S(=O)(=O)c2c(F)cc(F)cc2Br)CC1,-7.8,.,88.3*
O=c1[nH]c2n[nH]c(=S)n2c2c1CCCC2,50.9*,.,-2.3
COc1cc(C=C(C#N)S(=O)(=O)c2ccc(Cl)cc2)cc2c1OCCO2,-3.8,.,0.9
COc1cc(C2Nc3ccccc3-c3nnc(SC)nc3O2)cc(Br)c1OC (stereo unspecified),-8.8,-2.5,-1.3
CS(=O)(=O)CC(=O)N(Cc1ccccc1)CC1CCC1,-5.7,.,14.7
COc1ccc(N=Cc2c(O)n(-c3ccccc3)c(=O)c3ccccc23)c(OC)c1,-5.0,-6.3,-2.8
CC(=O)N1N=C(c2ccc(Br)cc2)CC1c1cn(-c2ccccc2)nc1C (stereo unspecified),2.1,-0.3,-2.9
C=CCCC(=O)N1CCC(n2c(=O)oc3ccc(C(C)(C)C)cc32)CC1,-6.1,-7.0,-1.8
CC1(C(=O)N2Cc3ccccc3C2)CCN1C(=O)CCc1ccc(Cl)cc1Cl (stereo unspecified),-2.6,-2.9,0.9
CC(C)(C)CC(C)(C)Nc1c(-c2ccccc2OC(=O)c2cccc(Br)c2)nc2ccccn12,-6.6,-3.0,17.9
CCOC(=O)/C(C#N)=C1/Sc2ccccc2N1C,1.9,.,-2.0
CCN1C(=Cc2cc(C)[n+](CC3CCCO3)c(C)c2)Sc2ccccc21 (stereo unspecified),-1.0,-4.1,123.0*
Cc1ccc(N=Cc2nc(-c3ccccc3Br)oc2O)cc1,-5.1,.,-2.6
Cc1cccc(N2CCN(C(=O)CCN3Cc4ccccc4OC(c4ccccc4F)C3)CC2)n1 (stereo unspecified),-7.1,-11.6,18.9
CCCCCCCCCCCCOS(=O)(=O)O,-2.6,.,-20.6
Nc1c(S(=O)(=O)O)cc2c3c(cccc13)C(=O)N(CCO)C2=O,-8.2,-1.4,92.6*
C[C@H]1C(NC(=O)C(C)(C)CC(=O)c2ccccc2)C[C@@H]2C[C@H]1C2(C)C (stereo partly specified),-3.7,-6.0,20.7
O=C(c1cccnc1Cl)N1CCOC(COCc2ccccc2F)C1 (stereo unspecified),-5.2,-7.6,51.3*
COc1cccc(OC)c1OCCCOc1ccc(Br)cc1Cl,-5.2,.,-6.3
O=C1c2ccccc2-c2nc3nonc3nc21,1.4,53.2*,-0.2
COC(=O)CC(N)c1ccc(C(C)(C)C)cc1 (stereo unspecified),-6.7,-16.3,10.9
Cc1c(C(=O)NCCc2ccc(F)cc2)cnc2c(-c3ccc(C(C)C)cc3)cnn12,-17.4,-9.3,12.2
Cc1cc2[nH]c(O)c(N=NC(=O)c3ccccc3C)c2cc1Br,-4.5,-6.3,-2.3
Cc1ccc(NC(=O)CN(C)S(=O)(=O)c2cccc(C)c2)cc1,-8.6,.,2.6
SMILES,hcGAS lum,mcGAS inh,NPYLR7 ag
N#CCC(=O)NNC1=NS(=O)(=O)c2ccccc21,-9.1,.,-7.4
CCN(CC)CCNc1nc2c(F)cccc2s1,-9.7,.,4.3
N=C1/C(=C\c2ccco2)C(=O)N=C2SC(Cc3cccs3)=NN12,52.0*,.,-1.8
CCOC(=O)c1cc(C(=O)OCC)c2c(C)cc(C)cc(C)c1-2,-26.9,.,-7.0
CC1(C(=O)NS(=O)(=O)c2cccc(OC(F)F)c2)CCN1C(=O)Cc1cccs1 (stereo unspecified),-8.1,-4.4,-0.9
O=C(NC1CSc2c1nc1ccccc1c2C(=O)O)c1ccccc1 (stereo unspecified),41.4*,.,2.1
NC(=O)C1CCN(C(=O)CCc2ccsc2)CC1,-3.4,.,-4.0
COc1ccc(CC(=O)N2CCOC(COCc3c(Cl)cccc3Cl)C2)cc1 (stereo unspecified),-7.3,-6.4,-3.9
COc1ccc(S(=O)(=O)NCCNc2cc(-n3nc(C)cc3C)ncn2)c(C)c1C,-5.8,-7.6,-9.4
COc1ccc(C2c3ccsc3CCN2CC(=O)N2CCN(C(=O)Nc3cccc(C(F)(F)F)c3)C(C)C2)cc1 (stereo unspecified),-4.0,-4.1,5.8
O=C1NC(=S)S/C1=C\c1ccc(-c2ccccc2C(=O)O)o1,65.6*,82.7*,14.9
O=C(/C=C/c1ccccc1)c1ccc(O)cc1O,5.9,85.0*,16.9
CCN1C(=Cc2ccc3cc(C)ccc3[n+]2CC)Sc2ccccc21,8.3,.,73.5*
CCCNC(=O)NCC(=O)N(C)Cc1ccc(Br)cc1,-5.0,.,0.5
COC(=O)C1CCN(S(=O)(=O)c2cc(Br)ccc2Br)CC1,3.5,.,5.4
Cc1c2c(nc3cc4c(cc13)OCO4)CCc1ccccc1-2,46.7*,.,1.8
Cc1cccc(C)c1OCCn1ccnc1-c1cnccn1,-8.2,-17.8,4.5
COC(=O)CCC(=O)c1ccc(Br)s1,-6.2,-4.3,-3.0
COc1ccc([N+](=O)[O-])cc1NC(=O)CCl,-4.4,44.5*,-3.4
CCc1cccc2c(C(CC(=O)NCCCN3CCOCC3)c3ccc4c(c3)OCO4)c[nH]c12 (stereo unspecified),-3.1,-7.4,4.7
C#CCN1C(=O)SC(=Cc2ccc(N3CCCCC3)o2)C1=O,-7.5,-3.3,121.9*
CC1(C)CN(C(=O)CCc2ccccc2)CC(=O)N([C@@H]2CCCC[C@H]2O)C1,-1.6,-6.7,-0.7
